Results on 13 compounds are retold here after PubChem BioAssay (NCI).

Some test systems named below: DU-145 prostate; K-562 leukemia; MALME-3M melanoma; MDA-MB-231 breast; RXF 393 renal; SF-268 CNS; SF-295 CNS; SF-539 CNS; UACC-257 melanoma; M14 melanoma.
Assay in all cases: NCI-60 one-dose screen, 48 h (100 = growth as untreated, 0 = no growth, -100 = all killed)
What all share (details): 10 µM unless noted

“And” between values parts separate entries of the source, which are not always exact repeats. Identical values can stand only once. Compounds without any hit were thinned out: in the full panel of roughly 83,000, 20% have a hit.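 Interpretation: 100, growth as untreated; towards 0, rising growth inhibition; 0, no net growth; 0 to -100, cell death. Compounds scoring below 10 were considered active.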 The source made the active and inactive calls.

Turning to `O=C(/C=C\c1ccccc1)N1c2ccccc2CC1c1c[nH]c2ccccc12` (stereo not given), the growth is 89.7% (inactive) in the test with DU-145 prostate; 65.9% (inactive) in the test on K-562 leukemia; 85.4% (inactive) in the test with MALME-3M melanoma; 60.8% (inactive) with MDA-MB-231 breast; 93.4% (inactive) in the test on RXF 393 renal; 75.2% (inactive) in the test with SF-268 CNS. For the same compound, the growth with SF-295 CNS is 68.7% (inactive); in the test with SF-539 CNS, 95.1% (inactive); in the test with UACC-257 melanoma, 88.8% (inactive); in the test on M14 melanoma, 71.6% (inactive).
Consider `Oc1c(Br)cc(Cl)cc1C(c1cc(Cl)cc(Br)c1O)C(Cl)(Cl)Cl`, for which the growth is 31.1% (inactive) in the test on DU-145 prostate; 13.7% (inactive) with K-562 leukemia; -0.8% (active) with MALME-3M melanoma; -11.3% (active) in the test on MDA-MB-231 breast; 12% (inactive) in the test on RXF 393 renal; 21.9% (inactive) in the test on SF-268 CNS. Moreover, the growth was 9.03% (active) in the test on SF-295 CNS, 30.8% (inactive) in the test with SF-539 CNS, 33% (inactive) in the test with UACC-257 melanoma and 31.4% (inactive) in the test on M14 melanoma.
For the compound `CC1OC2CC(=O)OC2C2=C1C(=O)c1c(O)cccc1C2=O` (stereo not given), the growth with DU-145 prostate is -98.3% (active); in the test on K-562 leukemia it was -7.94% (active); with MALME-3M melanoma, -77.4% (active); in the test on MDA-MB-231 breast, -65.9% (active); with RXF 393 renal, -96.4% (active); in the test with SF-268 CNS it was -92.9% (active). The growth with SF-295 CNS is -8.69% (active); in the test on SF-539 CNS it was -89.5% (active); in the test on UACC-257 melanoma, -78.5% (active); in the test on M14 melanoma it was -87.7% (active).
Regarding `O=C1OCc2cccc3cccc1c23`, the growth was 107% (inactive) in the test on DU-145 prostate; 103% (inactive) in the test with K-562 leukemia; 107% (inactive) with MALME-3M melanoma; 111% (inactive) in the test with MDA-MB-231 breast; 102% (inactive) with RXF 393 renal; 103% (inactive) in the test on SF-268 CNS. Also, the growth in the test with SF-295 CNS was 102% (inactive); with SF-539 CNS it was 98.4% (inactive); with UACC-257 melanoma it was 94.3% (inactive); in the test with M14 melanoma, 103% (inactive).
For the compound `N#CSCc1c(Cl)cccc1Cl`, the growth in the test on DU-145 prostate is 21% (inactive); in the test with K-562 leukemia, 83.8% (inactive); in the test with MALME-3M melanoma it was 47.1% (inactive); in the test on MDA-MB-231 breast, 80.4% (inactive); with RXF 393 renal it was 50.1% (inactive); with SF-268 CNS, 53.3% (inactive). The growth in the test with SF-295 CNS was 94.8% (inactive); in the test with SF-539 CNS, 88.5% (inactive); in the test with UACC-257 melanoma, 79.5% (inactive); in the test on M14 melanoma, 9.86% (active).
On to `N[C@H](C(=O)O)[C@@H]1CC(Cl)=NO1`, for which the growth in the test with DU-145 prostate was 37.7% [20 µM] (inactive); with K-562 leukemia it was 20% [20 µM] (inactive); in the test on MALME-3M melanoma, 33.5% [20 µM] (inactive); in the test with MDA-MB-231 breast it was 43.4% [20 µM] (inactive); in the test on RXF 393 renal, 48.7% [20 µM] (inactive); in the test on SF-268 CNS, 25.5% [20 µM] (inactive). Besides, the growth in the test with SF-295 CNS is 31.2% [20 µM] (inactive); with SF-539 CNS, 21.4% [20 µM] (inactive); in the test with UACC-257 melanoma, 39.1% [20 µM] (inactive); in the test with M14 melanoma it was 16.9% [20 µM] (inactive).
As for `CCC(c1cccc(O)c1)C(CC)c1cccc(O)c1` (stereo not given), the growth was 86% (inactive) with DU-145 prostate; 17.1% (inactive) in the test on K-562 leukemia; 54.8% (inactive) with MALME-3M melanoma; 64.2% (inactive) in the test on MDA-MB-231 breast; 79.5% (inactive) with RXF 393 renal; 63.7% (inactive) in the test on SF-268 CNS. In addition, the growth was 58.3% (inactive) in the test on SF-295 CNS, 39.1% (inactive) in the test on SF-539 CNS, 71.8% (inactive) with UACC-257 melanoma and 23.8% (inactive) with M14 melanoma.
In the case of `C/C=C1\SC(=S)NC1=O`, the growth is 110% (inactive) in the test with DU-145 prostate; 117% (inactive) in the test with K-562 leukemia; 92.9% (inactive) with MALME-3M melanoma; 96.9% (inactive) in the test on MDA-MB-231 breast; 114% (inactive) with RXF 393 renal; 103% (inactive) with SF-268 CNS. The growth is 102% (inactive) in the test on SF-295 CNS, 93.9% (inactive) with SF-539 CNS, 95% (inactive) in the test on UACC-257 melanoma and 97.5% (inactive) with M14 melanoma.
For the compound `Nc1nc(N)c2nc(CNc3ccc(C(=O)NC(CCC(=O)O)C(=O)O)cc3)cnc2n1` (stereo not given), the growth is 28.2% (inactive) and 21.8% (inactive) with DU-145 prostate; 18.7% (inactive) and 32% (inactive) in the test with K-562 leukemia; 47.8% (inactive) and 48.3% (inactive) in the test on MALME-3M melanoma; 78.1% (inactive) and 60.1% (inactive) in the test on MDA-MB-231 breast; 48% (inactive) and 76.4% (inactive) in the test on RXF 393 renal; 26.6% (inactive) and 27.3% (inactive) in the test on SF-268 CNS. In addition, the growth in the test on SF-295 CNS was 26% (inactive) and 12.9% (inactive); with SF-539 CNS it was 21.3% (inactive) and 18.4% (inactive); in the test on UACC-257 melanoma, 57.8% (inactive) and 52.2% (inactive); in the test with M14 melanoma it was 10.8% (inactive) and 9.2% (active).
As to `CN(C)c1ccc(/C=N/N=C(\C#N)[S][Sn]([Cl])([c]2ccccc2)[c]2ccccc2)cc1`, the growth is 5.62% (active) in the test on DU-145 prostate; 3.13% (active) in the test on K-562 leukemia; -50.8% (active) in the test on MALME-3M melanoma; -12.7% (active) in the test on MDA-MB-231 breast; -86.3% (active) with RXF 393 renal; 42.9% (inactive) in the test with SF-268 CNS. For the same compound, the growth is 107% (inactive) in the test with SF-295 CNS, -16.3% (active) in the test on SF-539 CNS, 21.3% (inactive) in the test with UACC-257 melanoma and 4.46% (active) with M14 melanoma.
Turning to `O=[N+]([O-])c1ccc2c(N=Nc3ccc4ccccc4c3O)c(O)cc(S(=O)(=O)O)c2c1`, the growth is 104% (inactive) with DU-145 prostate; 96.3% (inactive) in the test with K-562 leukemia; 99.9% (inactive) in the test on MALME-3M melanoma; 74.2% (inactive) with MDA-MB-231 breast; 97% (inactive) in the test with RXF 393 renal; 72.4% (inactive) in the test with SF-268 CNS. The growth in the test with SF-295 CNS was 102% (inactive); in the test on SF-539 CNS, 96.9% (inactive); with UACC-257 melanoma, 99.2% (inactive); with M14 melanoma, 80.7% (inactive).
On to `CCC1OC(OC)C=CC1=O` (stereo not given), for which the growth is 107% (inactive) with DU-145 prostate; 87.2% (inactive) with K-562 leukemia; 99.9% (inactive) in the test with MALME-3M melanoma; 106% (inactive) in the test with MDA-MB-231 breast; 113% (inactive) in the test with RXF 393 renal; 108% (inactive) with SF-268 CNS. Besides, the growth in the test on SF-295 CNS was 98.1% (inactive); in the test on SF-539 CNS, 101% (inactive); with UACC-257 melanoma, 117% (inactive); with M14 melanoma, 104% (inactive).
As for `CCCCCCCCCCCCCCCCCCOP(=O)([O-])OC1CC[N+](C)(C)CC1`, the growth in the test with DU-145 prostate was 54.2% (inactive) and 25.3% (inactive); with K-562 leukemia, 30.3% (inactive) and 20.7% (inactive); in the test with MALME-3M melanoma it was 69.7% (inactive) and 16.3% (inactive); in the test with MDA-MB-231 breast, 11% (inactive) and -10.4% (active); with RXF 393 renal, -49% (active) and 41.2% (inactive); in the test on SF-268 CNS, 38.9% (inactive) and 13.7% (inactive). The growth in the test on SF-295 CNS was 19.5% (inactive) and 0.462% (active); with SF-539 CNS, 36.3% (inactive) and 4.21% (active); in the test with UACC-257 melanoma, 45.4% (inactive) and 19% (inactive); with M14 melanoma, -33.9% (active) and -72.8% (active).
